In PubChem BioAssay (NCATS):
Values without a mark were called inactive. Inconclusive results are not listed. The list shows a part of the results. A call without a number means that no potency is given here. Activity calls are given as the source filed them. Unless noted, the call rests on the fitted dose curve; in most records, active means well fitted curve in the direction sought with a large enough effect; inconclusive means small, poorly fitted or top-dose-only effect, or another doubt; inactive means no such curve, though single readings can be large; an effect the other way counts as inactive or inconclusive.

How the values were obtained:
[1] = target: Tumor susceptibility gene 101 protein (Homo sapiens) (UniProt Q99816); experiment: qHTS Assay for Iinhibitors of HIV-1 Budding by Blocking the Interaction of PTAP/TSG101: Hit Validation (AID 651600); further: nearly all actives have a fitted effect of over 70% in size
Outline: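 Compounds are added to the Tsg101 binding domain (10 uM final) in pH 7.5 HEPES buffer. FITC-PTAP peptide follows at 50 nM final. After 20 min at r.t., polarized FITC emission is measured.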

[2] = target: Rap guanine nucleotide exchange factor 3 (Homo sapiens) (UniProt O95398); experiment: Confirmatory qHTS for antagonist of cAMP-regulated guanine nucleotide exchange factor 3 (EPAC1) (AID 1645880); settings: EPAC1 Rap1B-BODIPY-GDP exchange, fluorescence; activity, negative = inhibition: at 115 µM (top of the series); further: nearly all actives have a fitted effect of over 55% in size; further: potency means the concentration at half of the fitted maximal effect
Outline: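 Released BODIPY-GDP fluoresces less than Rap1-bound BODIPY-GDP; the signal is followed at 480/540 nm at 5-min intervals over 30 min, after 5 min at room temperature. Reactions contain 100 nM EPAC1, 250 nM RAP1B-BODIPY-GDP and 50 uM GDP; results are normalized to ATA and DMSO.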

[3] = target: Rap guanine nucleotide exchange factor 3 (Homo sapiens) (UniProt O95398); experiment: Confirmatory qHTS for agonist of cAMP-regulated guanine nucleotide exchange factor 3 (EPAC1) (AID 1645881); further: nearly all actives have a fitted effect of over 75% in size; further: potency means the concentration at half of the fitted maximal effect;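 on activation: EPAC1 catalysed release of BODIPY-GDP from Rap1B seen as fluorescence loss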
[4] = target: Rap guanine nucleotide exchange factor 4 (Homo sapiens) (UniProt Q8WZA2); experiment: Confirmatory qHTS for agonist of cAMP-regulated guanine nucleotide exchange factor 4 (EPAC2) (AID 1645884);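 further: nucleotide exchange releases bodipy-GDP from Rap1 and this lowers its fluorescence; nearly all actives have a fitted effect of over 65% in size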; further: potency means the concentration at half of the fitted maximal effect
[5] = target: Rap guanine nucleotide exchange factor 4 (Homo sapiens) (UniProt Q8WZA2); experiment: Confirmatory qHTS for antagonist of cAMP-regulated guanine nucleotide exchange factor 4 (EPAC2) (AID 1645885); further: nearly all actives have a fitted effect of over 25% in size; further: potency means the concentration at half of the fitted maximal effect
[6] = target: Rap guanine nucleotide exchange factor 3 (Homo sapiens) (UniProt O95398); experiment: Counterscreen qHTS for antagonist of cAMP-regulated guanine nucleotide exchange factor 3 (EPAC1) (AID 1645888)
Outline: (§1)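 Measured: fluorescence of BODIPY-GDP bound to Rap1B, which falls as exchange proceeds. Conditions include 50 uM competing GDP, 5 and 30 min reads, and a later cAMP challenge for antagonist detection.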

[7] = target: Rap guanine nucleotide exchange factor 3 (Homo sapiens) (UniProt O95398); experiment: Counterscreen qHTS for agonist of cAMP-regulated guanine nucleotide exchange factor 3 (EPAC1) (AID 1645889); further: nearly all actives have a fitted effect of over 40% in size; further: potency means the concentration at half of the fitted maximal effect
Outline: as §1

[8] = AP1 Signaling Pathway (AID 357; active means well fitted curve in either direction with a large enough effect, not every such curve was filed as active;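 further: ME-180 reporter cells stimulated with EGF at its EC50 level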); settings: ME-180 AP-1-bla reporter, EGF-induced, beta-lactamase ratio, 5 h; at 7.69 µM (top of the series) unless noted
Outline: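 First, ME-180 AP-1-bla cells were cultured overnight at 37 °C in low-serum Opti-MEM. Next, titrated compounds with EC50 EGF were incubated 5 hours. Finally, CCF4 was added for 2.5 hours and the 460/530 nm ratio recorded.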

[9] = target: Glucocorticoid receptor (Homo sapiens) (UniProt P04150); experiment: GR-GFP Redistribution (AID 450;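 active means compounds whose dose series gives a full or clear partial fitted curve of increased nuclear translocation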; further: potency means the concentration at half of the fitted maximal effect); settings: U2OS GR-GFP nuclear translocation, laser cytometry, 2 h
[10] = qHTS Assay for Identification of Small Molecule Agonists for Hypoxia Response Element Signaling Pathway (AID 914; active means well fitted activation curve with a large enough effect in the signal ratio, with a control signal flat, not every such curve was filed as active; the % refers to the signal ratio; further: potency means the concentration at half of the fitted maximal effect); settings: ME-180 (cervical carcinoma) HRE-bla reporter, beta-lactamase ratio, CoCl2, 17 h; activation: active compounds read high
Outline: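 Compounds in a titration series were added to ME-180 reporter cells alongside an EC50 level of CoCl2. After 17 hours, beta-lactamase activity was read as the 460nm/530nm emission ratio of CCF4, giving AC50 values.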

[11] = target: DNA polymerase eta (Homo sapiens) (UniProt Q9Y253); experiment: qHTS for Inhibitors of Polymerase Eta: Confirmatory Assay for Cherry-picked Compounds (AID 720502); settings: Pol eta primer extension, TAMRA/BHQ fluorescence, 10 min; further: potency means the concentration at half of the fitted maximal effect
Outline: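 Compounds are preincubated 15 min at room temperature with 10 nM human Pol eta, with buffer-only wells serving as negative control. Adding 50 nM final substrate starts the reaction, and TAMRA fluorescence is read over 10 min.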

Tumor susceptibility gene 101 protein (Homo sapiens), sequence (Q99816 whole entry, looked up, the tested form may be a part): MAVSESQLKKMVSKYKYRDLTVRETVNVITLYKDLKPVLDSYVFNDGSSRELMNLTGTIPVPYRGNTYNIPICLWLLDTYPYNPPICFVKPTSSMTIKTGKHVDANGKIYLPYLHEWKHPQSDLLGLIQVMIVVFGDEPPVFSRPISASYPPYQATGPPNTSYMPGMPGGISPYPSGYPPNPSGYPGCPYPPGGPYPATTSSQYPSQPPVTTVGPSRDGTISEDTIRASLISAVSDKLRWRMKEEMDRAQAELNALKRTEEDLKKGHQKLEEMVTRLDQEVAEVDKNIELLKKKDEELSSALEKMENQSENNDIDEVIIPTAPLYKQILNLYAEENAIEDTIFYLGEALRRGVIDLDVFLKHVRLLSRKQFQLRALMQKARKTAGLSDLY
Rap guanine nucleotide exchange factor 4 (Homo sapiens), sequence (Q8WZA2 whole entry, looked up): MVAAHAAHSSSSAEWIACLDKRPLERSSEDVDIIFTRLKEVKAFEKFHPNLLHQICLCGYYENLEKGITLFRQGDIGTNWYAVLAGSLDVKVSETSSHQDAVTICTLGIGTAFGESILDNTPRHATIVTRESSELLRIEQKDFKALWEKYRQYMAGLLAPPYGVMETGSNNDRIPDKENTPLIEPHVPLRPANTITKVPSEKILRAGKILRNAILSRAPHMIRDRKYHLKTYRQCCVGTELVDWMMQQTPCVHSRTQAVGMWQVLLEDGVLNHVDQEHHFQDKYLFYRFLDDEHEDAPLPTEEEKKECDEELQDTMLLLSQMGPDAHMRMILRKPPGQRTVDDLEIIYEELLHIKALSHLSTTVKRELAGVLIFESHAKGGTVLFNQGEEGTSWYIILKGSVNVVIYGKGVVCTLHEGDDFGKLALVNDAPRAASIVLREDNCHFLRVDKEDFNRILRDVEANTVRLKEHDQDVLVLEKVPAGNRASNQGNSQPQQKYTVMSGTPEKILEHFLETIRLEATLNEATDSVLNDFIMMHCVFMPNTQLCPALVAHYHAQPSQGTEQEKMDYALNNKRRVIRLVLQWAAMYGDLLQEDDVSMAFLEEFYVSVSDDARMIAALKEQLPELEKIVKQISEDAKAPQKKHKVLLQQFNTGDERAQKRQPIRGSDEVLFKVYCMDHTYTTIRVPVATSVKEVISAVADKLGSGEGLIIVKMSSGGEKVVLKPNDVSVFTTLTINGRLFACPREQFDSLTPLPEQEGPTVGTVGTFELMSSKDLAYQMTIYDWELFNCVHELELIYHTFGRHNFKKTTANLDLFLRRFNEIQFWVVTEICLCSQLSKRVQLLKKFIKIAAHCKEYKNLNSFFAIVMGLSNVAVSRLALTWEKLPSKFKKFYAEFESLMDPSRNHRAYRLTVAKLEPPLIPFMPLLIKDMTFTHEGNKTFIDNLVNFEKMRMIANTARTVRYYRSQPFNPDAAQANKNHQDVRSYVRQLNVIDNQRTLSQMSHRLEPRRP
Rap guanine nucleotide exchange factor 3 (Homo sapiens), sequence (O95398 whole entry, looked up): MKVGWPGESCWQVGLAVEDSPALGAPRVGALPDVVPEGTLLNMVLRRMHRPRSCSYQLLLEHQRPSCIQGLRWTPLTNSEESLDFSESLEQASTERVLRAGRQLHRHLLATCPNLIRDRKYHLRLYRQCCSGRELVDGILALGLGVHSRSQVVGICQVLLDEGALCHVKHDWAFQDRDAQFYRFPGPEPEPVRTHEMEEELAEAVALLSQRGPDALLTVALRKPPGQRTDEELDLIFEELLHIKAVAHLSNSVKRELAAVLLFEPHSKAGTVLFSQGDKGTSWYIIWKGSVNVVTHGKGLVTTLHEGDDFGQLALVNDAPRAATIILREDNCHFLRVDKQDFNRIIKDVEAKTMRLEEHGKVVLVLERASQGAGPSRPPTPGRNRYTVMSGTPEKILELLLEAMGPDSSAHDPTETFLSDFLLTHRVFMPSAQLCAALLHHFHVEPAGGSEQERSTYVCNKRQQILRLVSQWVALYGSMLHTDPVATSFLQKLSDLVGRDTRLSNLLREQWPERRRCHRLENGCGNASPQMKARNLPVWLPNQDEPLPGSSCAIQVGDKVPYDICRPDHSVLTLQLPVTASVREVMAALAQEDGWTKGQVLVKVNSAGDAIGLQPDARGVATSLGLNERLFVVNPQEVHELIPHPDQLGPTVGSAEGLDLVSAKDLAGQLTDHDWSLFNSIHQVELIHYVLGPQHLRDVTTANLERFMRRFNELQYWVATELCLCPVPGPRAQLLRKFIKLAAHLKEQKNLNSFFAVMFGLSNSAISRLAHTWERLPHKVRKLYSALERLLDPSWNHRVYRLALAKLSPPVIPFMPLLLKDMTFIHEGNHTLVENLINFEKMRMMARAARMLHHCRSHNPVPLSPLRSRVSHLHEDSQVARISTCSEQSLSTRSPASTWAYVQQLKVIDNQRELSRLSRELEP
DNA polymerase eta (Homo sapiens), sequence (Q9Y253 whole entry, looked up): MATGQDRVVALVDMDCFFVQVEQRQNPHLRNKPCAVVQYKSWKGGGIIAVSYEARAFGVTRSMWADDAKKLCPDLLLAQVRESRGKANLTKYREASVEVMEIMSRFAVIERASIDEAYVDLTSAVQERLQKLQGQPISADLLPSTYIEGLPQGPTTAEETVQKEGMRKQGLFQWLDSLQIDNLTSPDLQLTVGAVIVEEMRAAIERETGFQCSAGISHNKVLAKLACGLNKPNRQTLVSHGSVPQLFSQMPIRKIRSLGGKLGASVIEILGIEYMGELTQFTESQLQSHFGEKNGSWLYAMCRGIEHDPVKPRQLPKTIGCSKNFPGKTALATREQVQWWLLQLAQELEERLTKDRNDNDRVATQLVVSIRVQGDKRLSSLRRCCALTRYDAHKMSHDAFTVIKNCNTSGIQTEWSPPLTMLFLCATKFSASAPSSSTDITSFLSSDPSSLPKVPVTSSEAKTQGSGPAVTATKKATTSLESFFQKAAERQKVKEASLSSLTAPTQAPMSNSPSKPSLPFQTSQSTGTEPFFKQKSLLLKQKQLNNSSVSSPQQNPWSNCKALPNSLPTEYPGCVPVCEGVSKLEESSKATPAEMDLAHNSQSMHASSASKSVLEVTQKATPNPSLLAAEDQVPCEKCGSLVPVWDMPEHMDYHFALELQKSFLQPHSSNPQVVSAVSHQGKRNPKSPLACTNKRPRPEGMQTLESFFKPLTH
Glucocorticoid receptor (Homo sapiens), sequence (P04150 whole entry, looked up): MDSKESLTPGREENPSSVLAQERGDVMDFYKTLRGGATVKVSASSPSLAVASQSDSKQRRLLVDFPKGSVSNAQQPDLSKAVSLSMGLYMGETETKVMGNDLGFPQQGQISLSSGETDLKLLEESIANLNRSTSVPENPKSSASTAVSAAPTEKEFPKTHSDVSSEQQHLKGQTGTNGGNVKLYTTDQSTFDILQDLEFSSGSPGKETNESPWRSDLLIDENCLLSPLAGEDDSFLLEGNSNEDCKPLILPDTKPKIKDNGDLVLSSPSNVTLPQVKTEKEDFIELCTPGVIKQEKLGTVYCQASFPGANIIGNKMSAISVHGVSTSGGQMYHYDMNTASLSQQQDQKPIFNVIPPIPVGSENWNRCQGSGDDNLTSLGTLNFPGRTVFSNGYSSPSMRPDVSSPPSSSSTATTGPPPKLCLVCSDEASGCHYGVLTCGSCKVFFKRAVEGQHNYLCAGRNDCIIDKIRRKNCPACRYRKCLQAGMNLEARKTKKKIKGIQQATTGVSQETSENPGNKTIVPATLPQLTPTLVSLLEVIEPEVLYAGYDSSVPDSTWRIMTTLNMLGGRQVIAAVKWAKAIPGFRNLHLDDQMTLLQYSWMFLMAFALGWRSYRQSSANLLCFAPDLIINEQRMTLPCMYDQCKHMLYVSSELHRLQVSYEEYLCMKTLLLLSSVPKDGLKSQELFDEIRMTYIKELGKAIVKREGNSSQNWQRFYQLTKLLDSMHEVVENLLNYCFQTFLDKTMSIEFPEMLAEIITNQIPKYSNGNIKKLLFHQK

## Cc1cc(C=C2C(=O)c3ccccc3C2=O)c(C)n1-c1ccc(Cl)cc1
[1]
  Potency: inactive
[2]
  Potency: inactive
[3]
  Potency: inactive
[4]
  activation: 3.84% [at 17.1 µM, percent relative to cAMP agonist control]
[5]
  Potency: inactive
[6]
  activity change, negative = inhibition: -26.7% [at 30.8 µM]
[7]
  activation: 7.12% [at 30.8 µM]

## CCCCCCc1cc2cc(C(=O)NC)c(=N)oc2cc1O
[8]
  activity change, negative = inhibition: -13% [at 17.2 µM]
[9]
  Potency: > 20.6 µM
[10]
  Potency: 3.98 µM (active)
[2]
  Potency: inactive
[3]
  Potency: 89.1 µM (active)
[4]
  Potency: 100 µM (active)
[5]
  Potency: inactive
[6]
  Potency: inactive

## N#CC(C(=O)NCc1ccccc1)c1nc2ccccc2nc1N1CCCC1 (stereo not given)
[1]
  Potency: inactive
[2]
  Potency: inactive
[3]
  Potency: 100 µM (active)
[4]
  Potency: 89.1 µM (active)
[5]
  Potency: 75.7 µM (active)
[6]
  Potency: inactive
[7]
  Potency: inactive

## Cc1ccc(S(=O)(=O)N2[C@@H](c3ccccc3)C(C(=O)O)=CC[C@H]2c2ccc(C(C)C)cc2)cc1
[2]
  Potency: 75.7 µM (active)
[3]
  Potency: inactive
[4]
  Potency: inactive
[5]
  Potency: inactive
[7]
  Potency: inactive

## CN1/C(=C/C=C/c2n(C)c3cc([N+](=O)[O-])c([N+](=O)[O-])cc3[n+]2C)C(C)(C)c2ccccc21
[2]
  Potency: 30.1 µM (active)
[3]
  Potency: inactive
[4]
  Potency: inactive
[5]
  Potency: 42.6 µM (active)
[7]
  Potency: inactive

## O=C1N/C(=N/NC(=O)c2cccc3ccccc23)S/C1=C\c1ccccc1OCc1ccccc1
[2]
  Potency: 3.55 µM (active)
[3]
  Potency: inactive
[4]
  activation: 0.729% [at 17.1 µM, percent relative to cAMP agonist control]
[5]
  Potency: inactive
[7]
  activation: 8.81% [at 30.8 µM]

## Cc1cc(OC(C)C(=O)NCc2ccccn2)c2c(C)c(Cc3ccccc3)c(=O)oc2c1 (stereo not given)
[2]
  Potency: 47.8 µM (active)
[3]
  Potency: inactive
[4]
  Potency: inactive
[5]
  Potency: inactive
[7]
  Potency: inactive

## Nc1ncc(Br)cc1S(=O)(=O)Nc1cc(C(F)(F)F)cc(C(F)(F)F)c1
[2]
  Potency: 75.7 µM (active)
[3]
  Potency: inactive
[4]
  Potency: inactive
[5]
  Potency: inactive
[7]
  Potency: inactive

## Cc1ccc(C(=O)N2CCN(c3ccccc3)CC2)cc1S(=O)(=O)N1CCOCC1
[2]
  Potency: inactive
[3]
  Potency: inactive
[4]
  Potency: inactive
[5]
  Potency: inactive
[7]
  Potency: inactive

## CCOc1nc(C)cc(C)c1S(=O)(=O)c1cccc(Cl)c1
[2]
  Potency: inactive
[3]
  Potency: inactive
[4]
  Potency: inactive
[5]
  Potency: 19 µM (active)
[7]
  Potency: inactive

## Cc1ccc(CNC(=O)COc2ccc(C(=O)c3ccc(F)cc3)cc2)cc1
[2]
  Potency: inactive
[3]
  Potency: inactive
[4]
  Potency: inactive
[5]
  Potency: inactive
[7]
  Potency: inactive

## COc1ccc(-c2ccc(C(=O)NCCN3CCOCC3)c3occc23)c(C)c1
[2]
  Potency: inactive
[3]
  Potency: inactive
[4]
  Potency: inactive
[5]
  Potency: inactive
[7]
  Potency: inactive

## CC(=O)c1cccc(NC(=O)c2c(-c3ccccc3)c(-c3ccccc3)nn(C)c2=O)c1
[2]
  Potency: inactive
[3]
  Potency: inactive
[4]
  Potency: inactive
[5]
  Potency: inactive
[7]
  Potency: inactive

## C=CCn1cc(C(=O)NCCCOC)c(=O)c2cc(S(=O)(=O)N(CC)CC)ccc21
[2]
  Potency: inactive
[3]
  Potency: inactive
[4]
  Potency: inactive
[5]
  Potency: inactive
[7]
  Potency: inactive

## COc1cccc(CNC(=O)COc2cc3c(c4oc(=O)cc(C)c24)CCC(C)(C)O3)c1
[2]
  Potency: inactive
[3]
  Potency: inactive
[4]
  Potency: inactive
[5]
  Potency: inactive
[7]
  Potency: inactive

## COc1cc(CCc2ccccc2)c(C(=O)O)c(O)c1C/C=C(/C)CCC=C(C)C
[2]
  Potency: 42.6 µM (active)
[3]
  Potency: inactive
[4]
  Potency: inactive
[5]
  Potency: 75.7 µM (active)
[7]
  Potency: inactive

## CC1CN(c2nc3ccccc3nc2C(C#N)C(=O)NCc2ccc3c(c2)OCO3)CC(C)O1 (stereo not given)
[1]
  Potency: inactive
[2]
  Potency: inactive
[3]
  Potency: inactive
[4]
  Potency: inactive
[5]
  Potency: inactive
[6]
  Potency: inactive

## CCOc1cc(/C=C(\C#N)C(=O)Nc2cccc(C(=O)O)c2)cc(Br)c1OC(=O)c1ccc(OC)cc1
[2]
  Potency: 42.6 µM (active)
[3]
  Potency: inactive
[4]
  Potency: inactive
[5]
  Potency: 12 µM (active)
[7]
  Potency: inactive

## C=CCN(CC=C)C(=O)COn1nnc2ccc(S(=O)(=O)N3CCOCC3)cc21
[2]
  Potency: inactive
[3]
  Potency: inactive
[4]
  Potency: inactive
[5]
  Potency: inactive
[7]
  Potency: inactive

## O=C1NC(=S)S/C1=C\C=C\c1ccc([N+](=O)[O-])o1
[2]
  Potency: 8.49 µM (active)
[3]
  Potency: inactive
[4]
  Potency: inactive
[5]
  Potency: inactive
[7]
  Potency: inactive

## CCN1CCN(C2=CC3=CC(=C(C#N)C#N)CCC3CC2)CC1 (stereo not given)
[2]
  Potency: inactive
[3]
  Potency: 79.4 µM (active)
[4]
  Potency: 100 µM (active)
[5]
  Potency: 67.5 µM (active)
[7]
  Potency: 10 µM (active)

## N#C/C(=C\c1ccccn1)c1nc2ccccc2s1
[1]
  Potency: inactive
[2]
  Potency: 19 µM (active)
[3]
  Potency: inactive
[4]
  Potency: inactive
[5]
  Potency: inactive
[6]
  Potency: inactive

## N#Cc1c(N2CCCCC2)nc(N)c2c(N)nc(SCC(=O)O)cc12
[11]
  Potency: 19 µM (active)
[2]
  Potency: 31.6 µM (active)
[3]
  Potency: inactive
[4]
  activation: 13.6% [at 17.1 µM, percent relative to cAMP agonist control]
[5]
  Potency: inactive
[6]
  activity change, negative = inhibition: 35.9% [at 30.8 µM]
